This is a sample that favours compounds with a hit; in the whole collection about 12% have one here.
USP30 inh = inhibitors of human USP30 deubiquitinase. inhibition, % at 25 µM. hit rate 5.3% among 47,000. purified USP30, Ub-rhodamine cleavage fluorescence. Ubiquitin carboxyl-terminal hydrolase 30 (Homo sapiens), Q70CQ3. AID 1645860, 2021
USP8 inh = inhibitors of human USP8 deubiquitinase | purified USP8, Ub-rhodamine cleavage fluorescence, 30 min | inhibition, % at 20 µM | hit rate 4.2% among 47,000 | Ubiquitin carboxyl-terminal hydrolase 8 (Homo sapiens), P40818
USP17 block = inhibitors of human USP17 deubiquitinase | purified USP17, Ub-rhodamine cleavage fluorescence, 3 h | inhibition, % at 50 µM | Ubiquitin carboxyl-terminal hydrolase 17-like protein 5 (Homo sapiens), A8MUK1 | hit rate 6.5% among 47,000
* = called active by the depositor. Cut-off read from the data, not from the text of the source: active = inhibition above about 30%; inactive = the rest.

O=C(O)Cc1ccc(N2C(=O)Nc3ccccc3N2O)cc1 was read as USP30 inh -8, USP8 inh -3 and USP17 block 5.
`COc1ccc(CC(=O)OCC(=O)N2c3ccccc3CC2C)cc1` (stereo unspecified) gave USP30 inh -4, USP8 inh 2 and USP17 block 1.
Screening O=C(Nc1ccccc1-c1nc2ccccc2[nH]1)c1ccc(Br)cc1 returned USP30 inh -7, USP8 inh 11 and USP17 block -12.
For Cc1cc(C(=O)N2CCOCC2)c(C)n1-c1ccc(O)cc1 the results were USP30 inh 17, USP8 inh 94* and USP17 block 86*.
Screening Cc1cc(O)c2c(c1)C(=O)c1cc(O)cc(O)c1C2=O returned USP30 inh -486, USP8 inh -14 and USP17 block 2.
Screening CCc1nnc(C(=O)Nc2ccc(C(=O)NCc3ccc(OC(C)C)cc3)cc2)s1 returned USP30 inh 5, USP8 inh -31 and USP17 block 1.
For O=C(c1cc(-c2ccc(Cl)cc2)n[nH]1)N1CCN(c2ccccn2)CC1 the results were USP30 inh 43*, USP8 inh 66* and USP17 block 45*.
`COc1cc2ncc(S(=O)(=O)c3ccc(C)cc3)c(Nc3ccc(F)cc3)c2cc1OC` gave USP30 inh -6, USP8 inh -185 and USP17 block -31.
For COC(=O)Cn1cnc2c([nH]c3ccc(OC)cc32)c1=O the results were USP30 inh 29, USP8 inh 9 and USP17 block 8.
For Cc1nc(-c2noc3ccc(C(=O)NC4CCCC4)cc23)co1 the results were USP30 inh 33*, USP8 inh 17 and USP17 block 32*.
O=c1[nH]c(C2CCN(S(=O)(=O)c3ccc(S(=O)(=O)NC4CCCCC4)cc3)CC2)nc2c1nnn2Cc1c(F)cccc1Cl was read as USP30 inh 59*, USP8 inh 24 and USP17 block 17.
Screening Cc1ccc(-n2nc(C)c3c(C)c(CCC(=O)NCc4ccc5c(c4)OCO5)c(C)nc32)cc1C returned USP30 inh 23, USP8 inh 4 and USP17 block 11.
For COC(=O)c1ccc(S(=O)(=O)N2CC(c3nc4ccccc4[nH]3)C2)cc1 the results were USP30 inh -62, USP8 inh -228 and USP17 block -67.
For CCN(CC)C(=O)c1sc(NC(=O)c2cc(-c3ccccc3Cl)nc3ccccc23)c(C(N)=O)c1C the results were USP30 inh 5, USP8 inh 47* and USP17 block 13.
`O=C(NCC(c1ccco1)N1CCCCC1)c1ccc(Cl)cc1` (stereo unspecified) gave USP30 inh -6, USP8 inh 6 and USP17 block -2.
For O=C(NC1CCCC1)C1CN(C(=O)c2cccc(F)c2)CC12CCOCC2 (stereo unspecified) the results were USP30 inh 11, USP8 inh 3 and USP17 block 2.
COc1ccc2[nH]c3c(=O)n(CCN4CCNCC4)cnc3c2c1 was read as USP30 inh -4, USP8 inh 0 and USP17 block -3.
COc1cccc(CNC(=O)c2nc(-c3cn(-c4ccccc4Cl)nc3C)no2)c1 was read as USP30 inh 15, USP8 inh 8 and USP17 block 3.
COc1ccc(-c2nc3ncccc3o2)cc1NC(=O)COc1ccccc1Cl was read as USP30 inh -5, USP8 inh -4 and USP17 block 0.
Screening COc1ccc(F)cc1S(=O)(=O)N1CCCC(c2nnc(C(F)(F)F)o2)C1 (stereo unspecified) returned USP30 inh 13, USP8 inh 8 and USP17 block 0.
For Cn1cnc2c(C(=O)NC3CCCCCC3)nn(-c3ccccc3)c2c1=O the results were USP30 inh -67, USP8 inh -9 and USP17 block -29.
Screening COc1ccc(C)cc1NC(=O)COc1ccc2c(c1)OCO2 returned USP30 inh -1, USP8 inh 37* and USP17 block 52*.
Screening Cc1nc(Nc2nncs2)cc(C2CCCN2Cc2cnn(C)c2)n1 (stereo unspecified) returned USP30 inh -6, USP8 inh 4 and USP17 block -1.
Cc1cccc(NC(=O)c2noc3c2CCc2sccc2-3)n1 was read as USP30 inh 22, USP8 inh 94* and USP17 block 65*.
O=C1OC(C(=O)N2CCN(c3ccc(C(F)(F)F)cn3)CC2)Cc2ccccc21 (stereo unspecified) was read as USP30 inh 14, USP8 inh 3 and USP17 block 42*.
`COc1ccc(-c2cnn(-c3ccc(NC(=O)Nc4cccc(C(F)(F)F)c4)cc3)c2)cc1` gave USP30 inh 13 and USP8 inh 31*.
O=C(CN1CC(c2nc(-c3ncccn3)no2)C1)Nc1ccc(F)c(Cl)c1 was read as USP30 inh 7, USP8 inh -49 and USP17 block -12.
For CN(C)c1cnc(-n2cc(NC(=O)c3ccc(F)cc3)cn2)nc1 the results were USP30 inh -129, USP8 inh -24 and USP17 block 4.
`COc1ccc(NC(=O)Nc2ccc(CCc3nc4ccccc4[nH]3)cc2)c(OC)c1` gave USP30 inh 76*, USP8 inh 24 and USP17 block 59*.
Screening Cc1cc(C)cc(NC(=O)Cc2nnc3c(-c4nc(C5CC5)no4)cccn23)c1 returned USP30 inh -279, USP8 inh 2 and USP17 block -34.
Screening Cc1cnc(NC(=O)Cn2cnc3ccccc3c2=O)s1 returned USP30 inh -2, USP8 inh -1 and USP17 block 40*.
Screening OC1(c2cccnc2)CCN(Cc2ccccc2F)CC1 returned USP30 inh -44, USP8 inh -13 and USP17 block -13.
`COc1ccc(NC(=O)Cn2c(=O)n(-c3ccc(CC(=O)NCc4ccco4)cc3)c(=O)c3ccccc32)cc1Cl` gave USP30 inh -1, USP8 inh 75* and USP17 block 12.
Screening c1cn(-c2ccc(-c3nn[nH]n3)cc2)cn1 returned USP30 inh 19, USP8 inh -2 and USP17 block 5.
For COc1ccc([C@@H]2CN(Cc3cccnc3)C[C@H]2c2cc(=O)[nH]c(C)n2)cc1 the results were USP30 inh -14, USP8 inh 16 and USP17 block -6.
For CC(=O)N1CCOc2cc(S(=O)(=O)Nc3ccccc3Cl)c(C)cc21 the results were USP30 inh 11, USP8 inh 2 and USP17 block 7.
COc1ccccc1N(CC(=O)NCc1ccc(F)cc1)C(=O)CCC(=O)Nc1ccccn1 was read as USP30 inh 35*, USP8 inh -3 and USP17 block 3.
Cc1ccc(OCc2nc(CC(=O)Nc3cccc(F)c3)cs2)cc1 was read as USP30 inh -33, USP8 inh -3 and USP17 block -8.

Compound activity from PubChem.
